# Vif inh – inhibitors of HIV Vif | AID 602346 | 340,000 tested, 0.35% active | inhibition, % at 7.49 µM | HEK293T cells, Vif self-association by quenched fluorescence, imaging, 24 h; in the data active = inhibition above about 50%, passing the limit was not always enough
# CFTR F508del cor – correctors of CFTR F508del function in bronchial epithelial cells; CFBE cells, YFP halide quenching; stimulated with forskolin plus potentiator P3; % fluorescence drop versus neutral controls; activity (quench increase), % at 7.58 µM; 350,000 tested, 0.36% active;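 active = mean added fluorescence quench of at least 8% versus neutral control, with both replicates also reaching 8%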;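 note: cells transiently co-express mutant CFTR-F508del with the halide-sensitive YFP; corrector assay measuring rescue of mutant channel to the surface after 24 h compound exposure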
# FGF22 binding – shifts melting point of recombinant human FGF22; AID 651658; 340,000 tested, 1.5% active; Q9HCT0; activity (Tm shift, normalised), % at 9.99 µM; recombinant FGF22 thermal shift, SYPRO orange fluorescence; percent of sucrose octasulfate shift, DMSO zero;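 active = mean Tm shift, scaled 0 neutral to 100 positive control, at about 1.3% or above, every replicate too, limit read from the data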
# Target sequence (Q9HCT0 whole entry, looked up): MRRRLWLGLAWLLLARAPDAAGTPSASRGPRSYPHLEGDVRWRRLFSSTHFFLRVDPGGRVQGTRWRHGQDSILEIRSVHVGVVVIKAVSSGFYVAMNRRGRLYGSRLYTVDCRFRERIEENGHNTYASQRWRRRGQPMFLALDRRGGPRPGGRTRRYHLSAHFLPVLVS
# Numbers stand for hits; n = inactive; u = inconclusive; x = no result shown. This is a sample that favours compounds with a hit; in the whole collection about 1.7% have one here.
SMILES,Vif inh,CFTR F508del cor,FGF22 binding
COC(=O)C[C@@H]1CC[C@H]2[C@H](COc3ccc(NC(=O)c4ccc(F)cc4)cc3C(=O)N2C)O1,x,n,n
CC1CCCC(NC(=O)COC(=O)C2=COCCO2)C1C (configuration not stated),n,n,44
CCSC1=C(C#N)C(c2ccc(C)s2)CC(=O)N1 (configuration not stated),n,n,n
CCOC(=O)c1ccccc1OCc1cc(/C=N/NC(=O)c2cccnc2)ccc1OC,n,n,n
CCC(=O)Nc1ccc2c(c1)OC[C@@H](C)N(C(=O)CC1CC1)C[C@@H](C)[C@H](OC)CN(C)C2=O,x,n,n
Nc1nnc2cc(Cl)ccc2n1,n,n,43.6
CN1/C(=C\C(=O)Nc2ccc(Cl)cc2)C(C)(C)c2ccccc21,n,n,44
O=C(C[C@@H]1C=C[C@@H](NC(=O)C2CCOCC2)[C@H](CO)O1)NCC1CCCCC1,x,n,n
CCCNC(=O)C/C(C)=N/NC(=O)COc1ccc(C)cc1Br,n,n,n
C[C@H](CO)N1C[C@H](C)[C@@H](CN(C)Cc2ccc(C(=O)O)cc2)Oc2c(NC(=O)NC3CCCCC3)cccc2C1=O,x,n,n
S=c1[nH]c2ccc3ccccc3c2[nH]1,n,x,x
C/C=C/c1ccc2c(c1)[C@H]1[C@H](CCN1S(=O)(=O)c1ccccc1F)[C@H](CO)N2,x,n,n
Cn1c(-c2ccccn2)[n+](C)c2ccccc21,u,n,43.3
CO[C@H]1CN(C)C(=O)c2ccc(NC(=O)C3CC3)cc2OC[C@@H](C)N(Cc2ccncc2)C[C@@H]1C,x,n,n
CC(C)NC(=O)N(C)C[C@@H]1Oc2ccc(NS(=O)(=O)c3ccc(Cl)cc3)cc2C(=O)N([C@H](C)CO)C[C@H]1C,x,n,n
O=C(NCc1cccs1)c1cc(-c2ccccc2)nn1CC1CC(c2cccc([N+](=O)[O-])c2)=NO1 (configuration not stated),x,8.6,n
C[C@H]1CN([C@@H](C)CO)C(=O)CCCn2nncc2CO[C@H]1CN(C)CC1CC1,x,n,n
Cn1c(=O)c2cc(NC(=O)NCc3ccc(Cl)cc3Cl)ccc2n1Cc1ccc(F)cc1,n,n,45
O=C1NC(=Nc2ccc(O)cc2)S/C1=C/c1ccco1,x,11.2,n
O=C(C[C@@H]1CC[C@H]2[C@@H](COC[C@H](O)CN2C(=O)Nc2ccc(F)cc2)O1)NCCc1ccccc1,x,n,n
C[C@H](CO)N1C[C@H](C)[C@H](CN(C)Cc2cccnc2)Oc2ncc(-c3ccc(C#N)cc3)cc2C1=O,x,n,n
CCN(C[C@H]1N[C@@](C)(C(=O)OC)[C@H]2C(=O)N(C)C(=O)[C@@H]12)C(=O)c1ccccc1,n,n,n
Cc1ccc(S(=O)(=O)N2CCN(C(=O)COC(=O)/C=C/c3ccc(Cl)cc3)CC2)c(C)c1,n,17.3,n
COc1ccc(NC(=O)N(C)C[C@H]2OCCCC[C@@H](C)Oc3ccc(NC(=O)CCC(F)(F)F)cc3C(=O)N([C@@H](C)CO)C[C@H]2C)cc1,x,n,n
COC(=O)C1(C)CCCC2(C)C3CCC(C(C)C)C(CO)C3C(CO)CC12 (configuration not stated),n,8.0,n
SMILES,Vif inh,CFTR F508del cor,FGF22 binding
CO[C@@H]1CN(C)C(=O)c2ccc(NC(=O)c3cnccn3)cc2OC[C@@H](C)N(C)C[C@H]1C,x,n,x
COc1ccc(C)cc1NC(=S)NNC(=O)c1c(Br)cnn1C,n,n,44
O=[N+]([O-])c1ccc(Nc2ccccc2)c2nonc12,n,n,n
O=C(NCCc1ccc2c(c1)OCCO2)c1cc(F)cc(F)c1,n,x,x
C[C@H](CO)N1C[C@H](C)[C@H](CN(C)S(=O)(=O)c2ccc(Cl)cc2)Oc2c(NS(=O)(=O)c3ccc(F)cc3)cccc2C1=O,x,n,n
COc1ccc(CN2CCCC(C(=O)N3CCCC3)C2)c(OC)c1 (configuration not stated),n,n,n
COc1cccc(C(C(=O)NC2CCCCC2)N(C(=O)c2cccs2)c2ccc3c(c2)OCO3)c1 (configuration not stated),n,n,44
CC(C)Nc1nc(Nc2ccc(Cl)cc2F)c2sccc2n1,n,8.6,n
Cc1ccc(S(=O)(=O)Nc2ccc(SC(F)F)cc2)c(C)c1,61,x,x
COc1ccc(S(=O)(=O)N(C)C[C@@H]2Oc3ccc(NC(=O)CCCCCC(=O)Nc4ccccc4N)cc3C(=O)N([C@H](C)CO)C[C@@H]2C)cc1,x,n,n
O=C(N[C@H]1CC[C@@H](CCNC(=O)C2CCC2)O[C@H]1CO)c1ccncc1,x,n,n
C[C@H](CO)N1C[C@H](C)[C@@H](CN(C)C(=O)Nc2ccc(C(F)(F)F)cc2)Oc2c(NC(=O)CCCCCC(=O)Nc3ccccc3N)cccc2C1=O,x,n,n
CCCN1C2CCCC1CC(NC(=O)Nc1cccc(C(C)=O)c1)C2 (configuration not stated),n,x,x
O=C(NCCCn1ccnc1)/C(=C/c1ccco1)NC(=O)c1cccs1,n,n,1.4
CCCC(=O)Nc1ccc2c(c1)C(=O)N(C)[C@H]1CC[C@@H](CC(=O)NCC3CC3)O[C@@H]1CO2,x,n,n
CCOCC(=O)Nc1ccccc1C(=O)OCC,n,x,x

# Screening data: PubChem BioAssay, Broad Institute
